For this assay, the system named is Botulinum neurotoxin type F light chain protease (Clostridium botulinum). The assay can be described thus: inhibition of botulinum toxin F LC protease – biochemical, flow cytometry, cherry pick 1, confirmation (AID 602140). Conditions: multiplex microsphere protease cleavage assay, at 10 µM, stronger effect = higher value. Background: Flow cytometry measures light scatter and fluorescence of single cells or particles in a stream.

The inhibition is the relative decrease from the control value, in per cent.

SMILES strings stand for the structures. Where “and” joins values, the source holds several entries; their conditions need not be identical. Equal entries are not always repeated. The list shows a part of the results. Unmarked numbers belong to inactive results. No rule for the calls is given here.

Consider `CC1CCc2c(sc3nc4n(c(=O)c23)CCS4)C1` (stereo unspecified), for which the inhibition is -5.8%.

As to `Cc1cc(S(=O)(=O)NC2CCCC2)ccc1-n1cnnn1`, the inhibition was 3.7%.

Turning to `Cc1onc(-c2ccccc2Cl)c1C(=O)NCCn1ccc2ccccc21`, the inhibition was -5.2%.

With `O=C(Nc1nnc(CCc2ccccc2)s1)C1CCCO1` (stereo unspecified), the inhibition is -7%.

For `CC(C)Cc1nnc(NC(=O)CCC(=O)Nc2ccc3cn[nH]c3c2)s1`, the inhibition is -1.9%.

For the compound `CCCN1C2CCCC1CC(NC(=O)c1cccc(OC)c1)C2` (stereo unspecified), the inhibition is 0.9%.

With `CCCSc1nc2sc3c(c2c(=O)n1-c1ccc(OC)cc1)CCN(C)C3`, the inhibition is 5.3%.

`O=S(=O)(NC1CCCCC1N1CCC(O)CC1)c1ccc(Cl)cc1` (stereo unspecified): the inhibition is 2.2%.

Turning to `COc1ccc(NS(=O)(=O)c2cc(C(=O)Nc3ccccc3C(=O)O)ccc2C)cc1`, the inhibition was -0.5%.

Consider `COc1ccc(N(CC(=O)NCCSCc2cccc(Cl)c2)S(C)(=O)=O)cc1`, for which the inhibition is -2.3%.

On to `COCc1cc(=O)[nH]c(SC)n1`, for which the inhibition was -4.2%.

In the case of `CN1CCN(c2ccc(NC(=O)c3ccccc3)cc2)CC1`, the inhibition was 1.4%.

On to `OC(c1ccc(Cl)cc1)C(CN1CCOCC1)c1ccccc1` (stereo unspecified), for which the inhibition is 3.4%.

As for `CCOCC(=O)NCc1ccc2c(c1)cc(C)n2C`, the inhibition is -12.1%.

Consider `CN(C(=O)c1ccccn1)c1nnc(-c2ccccn2)s1`, for which the inhibition is -3.7%.

In the case of `Cc1ccc(C(=O)COc2cccc(NC(=O)c3ccco3)c2)cc1`, the inhibition is -7.2%.

As to `COc1ccc(C2CC(c3cccs3)=NN2c2nc(C)c(C(C)=O)s2)cc1OC` (stereo unspecified), the inhibition was -1.7% and 7.1%.

Consider `CC(=O)c1cccc(NC(=O)N2CCCC2C(=O)NCCc2ccccc2)c1` (stereo unspecified), for which the inhibition is 0%.

Consider `CCOc1ccc(NC(=O)CC(Cc2ccc(Cl)cc2)C(=O)O)cc1` (stereo unspecified), for which the inhibition is -1.5%.

As for `COc1ccc(C(=O)Nc2nc(-c3ccc(OC)cc3)c(-c3ccc([N+](=O)[O-])cc3)s2)cc1`, the inhibition was 4%.

`Cc1ccccc1NC(=O)c1cc(S(=O)(=O)Nc2cccc(C(=O)O)c2)ccc1Cl`: the inhibition is -1.9%.

(Values after PubChem BioAssay AID602140 (NMMLSC, 2011).)
